Records with an inconclusive call do not appear. A call without a number means that no potency is given here. Calls of active or inactive are those of the source. The call rests on the fitted dose curve; in most records, active means well fitted inhibition curve with a large enough effect; inconclusive means small, poorly fitted or top-dose-only effect; inactive means flat fitted curve, though single readings scatter.
biological target: Calcium and integrin-binding protein 1 (Homo sapiens) (UniProt Q99828); experiment: Primary qHTS for Identification of Calcium Integrin Binding Protein 1 (CIB1) Competitor (AID 1508620); conditions: CIB1-GST / FITC-alphaIIb peptide fluorescence polarization; series mostly up to 114 µM; further: top concentration of the series differs between compounds
In short: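 Fluorescence polarization competition: GST-tagged CIB1 (1 uM final) preincubated with compound 15 min at room temperature, then FITC-labelled alphaIIb peptide (100 nM final) added. After 15 min at room temperature, polarization read at Ex 480/Em 540.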

Calcium and integrin-binding protein 1 (Homo sapiens), sequence (Q99828 whole entry, looked up): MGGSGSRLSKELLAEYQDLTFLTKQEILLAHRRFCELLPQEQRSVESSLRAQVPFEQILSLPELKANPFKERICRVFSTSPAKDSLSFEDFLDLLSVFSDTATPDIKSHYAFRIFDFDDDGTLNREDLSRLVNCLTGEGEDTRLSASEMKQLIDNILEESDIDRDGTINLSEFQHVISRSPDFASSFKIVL

Compound | Potency
Cc1cc2ncc(C(=O)NCC(C)(C)NCC(=O)N3CCC[C@H]3C#N)cn2n1 | inactive
C=C(NC(=O)C(=C)NC(=O)c1csc(C2=NC3c4csc(n4)C4NC(=O)c5csc(n5)C(C(C)(O)C(C)O)NC(=O)C5CSC(=N5)/C(=C/C)NC(=O)C(C(C)O)NC(=O)c5csc(n5)C3(CC2)NC(=O)C(C)NC(=O)C(=C)NC(=O)C(C)NC(=O)C(C(C)CC)NC2C=Cc3c(C(C)O)cc(nc3C2O)C(=O)OC4C)n1)C(N)=O (centres undefined) | inactive
C[C@@H](NC(=O)[C@H](O)c1cc(F)cc(F)c1)C(=O)N[C@@H]1C(=O)N(C)c2ccccc2-c2ccccc21 | inactive
Nc1nc(NC2CC2)cc(-c2cccc(Cl)c2Cl)n1 | inactive
C/C=C(/C)C(=O)O[C@@H]1C[C@@H](OC(=O)CC(C)C)C2(C)C3C(=O)C=C(C)C2C3C1(C)C (some centres undefined) | inactive
O[C@@](Cc1ncc(CC2(C(F)(F)F)CC2)[nH]1)(c1ccc(-n2cccn2)cc1)C(F)(F)F | inactive
C[C@@H]1O[C@@H](O[C@H]2CC[C@@]3(C)C(CC[C@]4(C)C3CC=C3[C@@H]5CC(C)(C)CC[C@]5(C(=O)O[C@@H]5O[C@H](CO)[C@@H](O)[C@H](O)[C@H]5O)CC[C@]34C)[C@]2(C)CO)[C@H](O)[C@H](O[C@@H]2O[C@H](CO)[C@@H](O)[C@H](O)[C@H]2O)[C@H]1O (some centres undefined) | inactive
CC/C(C)=C/C(=O)OC1C(OC2(C)CCC3C(C4C(C)CCC42)C3(C)C)OC(C)C(O)C1O (centres undefined) | inactive
Cc1cc2c(c(=O)o1)C=C1CC[C@H]([C@H](C)Cn3cnc(=N)c4[nH]cnc43)C[C@@H]1O2 | inactive
